The test system of assay [1] is Zika virus NS2B-NS3 protease (linked construct). In words: Primary screen NINDS Rhodamine qHTS for Zika virus inhibitors (AID 1347160). Further: nearly all actives have a fitted effect of over 55% in size. Further: potency means the concentration at half of the fitted maximal effect. The following applies: purified NS2B-NS3 protease, Rhodamine110 substrate fluorescence; series mostly up to 112 µM. In short, it runs like this:
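Each compound, titrated, sat 15 min with 25 nM linked protease before 1.5 microM Rhodamine110 substrate went in. Fluorescence gain over the next 15 min, in pH 8.0 Tris with Tween 20, gave Hill-fitted curves.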
Background: In qHTS, concentration-response curves come from the screen itself.

Assay [2] is described as follows: OV-SAHO Cancer Cell Toxicity qHTS against the NCATS CANVASS Library (AID 1347348). Further: nearly all actives have a fitted effect of over 55% in size. Further: potency means the concentration at half of the fitted maximal effect. The note with it: OV-SAHO viability, CellTiter-Glo luminescence, 72 h; series mostly up to 38.3 µM. In short, it runs like this: (§1)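 Following a 4 h pre-incubation of 1000 seeded cells, compounds were pinned in an 11-pnt dilution series and left for 72 h; viability then came from CellTiter-Glo.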

Assay [3] is described as follows: UWB1.289-WTBRCA1 Cancer Cell Toxicity qHTS against the NCATS CANVASS Library (AID 1347354). The note with it: UWB1.289-WTBRCA1 viability, CellTiter-Glo luminescence, 72 h; series mostly up to 38.3 µM. In short, it runs like this:
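Toxicity was measured as CellTiter-Glo luminescence after 72 h exposure to an 11-point compound series. Compound was added to 1000 cells/well 4 h after seeding.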

Assay [4] is described as follows: qHTS for Antimalaria activity screened against the NCATS CANVASS Library (AID 1347380). Further: nearly all actives have a fitted effect of over 40% in size. Further: potency means the concentration at half of the fitted maximal effect. The following applies: P. falciparum Dd2 growth, SYBR Green fluorescence, 72 h; series mostly up to 28.7 µM. In short, it runs like this:
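SYBR Green fluorescence at 485/535 nm was read 18 hr after lysis. This followed a 72 hr incubation at 37C in 5% O2, 5% CO2 of Dd2-infected erythrocytes (0.3% parasitemia, 2.5% final hematocrit) with compounds titrated over 11 concentrations.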

Assay [5] is described as follows: UWB1.289 Cancer Cell Toxicity qHTS against the NCATS CANVASS Library (AID 1347347). Further: nearly all actives have a fitted effect of over 60% in size. Further: potency means the concentration at half of the fitted maximal effect. The note with it: UWB1.289 viability, CellTiter-Glo luminescence, 72 h; series mostly up to 38.3 µM. In short, it runs like this:
as §1

Assay [6] in a line: Panc-1005 Cancer Cell Toxicity qHTS against the NCATS CANVASS Library (AID 1347349). Further: nearly all actives have a fitted effect of over 60% in size. Further: potency means the concentration at half of the fitted maximal effect. The note with it: Panc-1005 viability, CellTiter-Glo luminescence, 72 h; series mostly up to 38.3 µM. In short, it runs like this: as §1
For assay [7], the system named is Zika virus NS2B-NS3 protease (linked). In words: 384 well plate NINDS AMC confirmatory qHTS for Zika virus inhibitors (AID 1347163). Further: potency means the concentration at half of the fitted maximal effect; nearly all actives have a fitted effect of over 50% in size. The note with it: Recombinant NS2B-NS3 protease, Ac-VKTGKR-AMC fluorescence; series mostly up to 100 µM. In short, it runs like this:
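Fluorescence at 355/460 nm was read after 25 minutes of cleavage of 30 microM Ac-VKTGKR-AMC at room temperature, in the dark. Before substrate addition, compounds (up to 1 mM final) sat ~15 minutes with 5, 30 or 60 nM linked protease. Signals were normalized to no-enzyme and no-inhibitor wells.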

SMILES strings stand for the structures. Records with an inconclusive call do not appear. The source made the active and inactive calls. The call rests on the fitted dose curve; in most records, active means well fitted curve in the direction sought with a large enough effect; inconclusive means small, poorly fitted or top-dose-only effect, or another doubt; inactive means no such curve, though single readings can be large; an effect the other way counts as inactive or inconclusive.

As to `COC1=C(C2=C(OC)C(=O)c3cc4c(c(O)c3C2=O)C(=O)O[C@H](C)C4)C(=O)c2c(cc3c(c2O)C(=O)O[C@H](C)C3)C1=O`, the Potency in assay [1] is 3.3 µM (active). Also, the Potency entry in assay [2], in assay [3] and in assay [4] was “inactive” each time.

Turning to `c1ccc2nc3c(cc2c1)[nH]c1ccccc13`, the Potency result in assay [5], in assay [3] and in assay [4] was “inactive” throughout.

For `C/C=C(\C)C(=O)O[C@@H]1[C@@H](O)[C@@H]2O[C@H]3[C@H](O[C@@H](CCCCC)CCCCCCC(=O)CCC(=O)OC[C@@H](O2)[C@H]1OC(=O)/C=C/c1ccccc1)O[C@H](C)[C@H](OC(C)=O)[C@@H]3O`, the Potency in assay [5] was 0.594 µM (active); in assay [2] it was 0.0747 µM (active); in assay [6], 0.0335 µM (active); in assay [4], 0.0375 µM (active). In addition, the Potency result in assay [3] was “inactive”.

On to `C/C(=C\[C@H](C)C(=O)C[C@H](O)CC1CC(=O)NC(=O)C1)[C@@H]1OC(=O)/C=C/CC/C=C/C=C/[C@@H]1C`, for which the Potency was 44 µM (active) in assay [1]; 0.118 µM (active) in assay [5]; 0.118 µM (active) in assay [2]; 0.0668 µM (active) in assay [6]; 0.941 µM (active) in assay [4].

On to `C/C=C1/CN2CC[C@]34C(=C(C(=O)OC)[C@H]1C[C@H]23)Nc1ccccc14`, for which the Potency entry in assay [1], in assay [5], in assay [2], in assay [3] and in assay [4] was “inactive” in each case.

On to `C/C=C/[C@@H]1[C@H]2C[C@@H](C)CC[C@@H]2C(C)=C[C@H]1C(=O)c1c(O)c(-c2ccc(O)cc2)c[nH]c1=O`, for which the Potency is 22 µM (active) in assay [1], 21.1 µM (active) in assay [5] and 23.6 µM (active) in assay [2].

With `CC(C)CC1C(=O)O[C@H](C(C)C)C(=O)N(C)C(CC(C)C)C(=O)O[C@@H](C(C)C)C(=O)N(C)C(CC(C)C)C(=O)O[C@H](C(C)C)C(=O)N(C)C(CC(C)C)C(=O)O[C@@H](C(C)C)C(=O)N1C` (stereo partly specified), the Potency in assay [1] is 4.4 µM (active); in assay [2] it was 5.94 µM (active); in assay [6], 6.68 µM (active); in assay [4], 0.747 µM (active).

Take `CC[C@@H]1CN2CCc3c([nH]c4cccc(OC)c34)[C@@H]2C[C@@H]1/C(=C\OC)C(=O)OC`: the Potency result in assay [1] was “inactive”. In assay [2], the Potency is 14.9 µM (active).

With `CCCC[C@@H]1CC[C@H]2CCCC(CCCO)N12` (stereo partly specified), the Potency entry in assay [2], in assay [6] and in assay [3] was “inactive” throughout. In addition, the Potency in assay [4] was 0.0106 µM (active).

Turning to `CN(C)C1C(=O)C(C(N)=O)=C(O)[C@@]2(O)C(=O)C3=C(O)c4c(O)ccc(Cl)c4[C@](C)(O)C3CC12` (stereo partly specified), in assay [7], the Potency was 282 µM (active).

For the origin of these results see PubChem BioAssay (NCATS).
